Results on 61 molecules are retold here after PubChem BioAssay AID1918 (Vanderbilt High Throughput Screening Facility, 2009).

In all, about 130,000 compounds went through this assay and about 2,500 (1.9%) were called active. The full list was thinned out, with actives kept by preference. Unmarked numbers belong to inactive results.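 How the source made its calls: active means signal ratio slope over the read window, or its plate-corrected B-score, at least 3 SD from the plate mean, either direction; inactive means the rest.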

For this test, the target named is ATP-sensitive inward rectifier potassium channel 1 (Homo sapiens) (UniProt P48048). The test can be described thus: Kir1.1 channel activity modulation, library screen – cell-based, thallium flux, MLSMR library, primary screen (AID 1918).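 Further: B-score of the F/F0 ratio slope over 7 to 12 s after thallium.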 As to conditions: Tet-inducible ROMK, thallium flux fluorescence; at 10 µM; actives lie on both sides.
Sequence of ATP-sensitive inward rectifier potassium channel 1 (Homo sapiens) (P48048 whole entry, looked up): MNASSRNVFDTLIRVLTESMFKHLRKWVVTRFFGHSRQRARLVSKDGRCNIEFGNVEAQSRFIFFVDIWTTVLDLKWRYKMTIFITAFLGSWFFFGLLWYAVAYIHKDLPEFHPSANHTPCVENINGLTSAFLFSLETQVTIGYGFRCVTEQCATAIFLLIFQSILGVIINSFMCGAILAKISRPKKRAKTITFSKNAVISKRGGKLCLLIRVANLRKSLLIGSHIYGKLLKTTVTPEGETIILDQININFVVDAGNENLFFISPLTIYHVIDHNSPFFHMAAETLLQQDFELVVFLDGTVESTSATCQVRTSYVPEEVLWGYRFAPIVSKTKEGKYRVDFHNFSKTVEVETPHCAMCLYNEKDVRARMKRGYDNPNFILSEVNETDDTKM
On to `COc1ccc(C(=O)NC2CCN(C(=S)Nc3ccccc3)CC2)cc1`, for which the B-score is 0.59. The result for `COc1ccc(Cl)cc1C(=O)NNC(=S)NC(=O)/C=C/c1ccco1` reads 1.26. Under `Cc1cc(=O)oc2c1c(C)nn2-c1ccc(Cl)cc1` stands 0.108; under `O=[N+]([O-])c1ccc(N=Cc2c(O)ccc3ccccc23)cc1`, -4.23 (active). On to `Cc1ccc(N(CC(O)CN2CCCC2)S(=O)(=O)c2ccccc2)cc1` (stereo unspecified), for which the B-score was -0.891. Under `Cc1ccc(CNC(=O)C2CC(=O)N(C3CCCCCCC3)C2)cc1` (stereo unspecified) stands -2.38 (active); under `Cc1ccc2c(c1)C(O)(CC(=O)c1cccc(-n3cccc3)c1)C(=O)N2` (stereo unspecified), 0.00843; under `CCCN(CC(=O)Nc1ccc(C(N)=O)cc1)CC(=O)Nc1ccccc1C`, 2.09. In the case of `Cc1cccc2cc(CN(C(=O)c3cccs3)c3ccccc3)c(=O)[nH]c12`, the B-score is 0.321. Take `Cc1cccn2c(=O)c3cc(C#N)c(=O)n(CCCN4CCOCC4)c3nc12`: the B-score was 0.896. Consider `COCc1c(N)c(C)nc(Cl)c1C#N`, for which the B-score was 0.228. The result for `Cc1ccc(NC(=O)C(=O)NCC2CCN(C(=O)c3cccc([N+](=O)[O-])c3)CC2)cc1` reads 0.475; that for `CCn1c(/C=C/Nc2ccccc2)[n+](CC)c2ccc(C(=O)OCC(F)(F)F)cc21`, -3.51 (active); that for `CCN(CC)N=Nc1cccc(NC(C)=O)c1`, 0.863. Regarding `Cc1nc2sc3c(c2c(=O)n1NC(=O)CCl)CCCC3`, the B-score is -0.421. Under `O=C(NNC(=S)NCCCN1CCOCC1)c1ccncc1` stands -0.0357; under `CCOC(=O)Cc1csc(NC(=O)Nc2ccccc2)n1`, 0.0709. On to `COC(=O)CNc1nc(Cl)nc(N2CCC(C)CC2)n1`, for which the B-score is -0.416. Consider `COC(=O)Cn1cc(/C=C/[N+](=O)[O-])c2ccccc21`, for which the B-score is -8.61 (active). On to `O=C(CN1CCCCC1)Nc1ccccc1Cl`, for which the B-score is 1.02. For the molecule `COc1cc2c(C(=O)N3CCN(C)CC3)c(CSc3ccccc3)n(C)c2cc1Br`, the B-score is -0.529. On to `O=C1C2C3C=CC(C3)C2C(=O)N1c1ccc(-c2nc3ccccc3c(=O)o2)cc1` (stereo unspecified), for which the B-score was -0.106.

For the molecule `CN(C)c1ccc(C=C2C(=O)OC3(CCCC3)OC2=O)cc1`, the B-score was -4.03 (active). Under `CCNC(=O)COC(=O)/C=C/c1c(C)nn(Cc2cccc(OC)c2)c1Cl` stands -0.509; under `Cn1nc(C(F)(F)F)c2cc(C(=O)N3CCOCC3)sc21`, 1.3; under `CC(C)N1CCC(=NNc2ccc([N+](=O)[O-])cc2S(=O)(=O)N2CCOCC2)CC1`, -0.739. As to `Cc1nn(CC(=O)Nc2ccc3c(c2)OCO3)c(C)c1[N+](=O)[O-]`, the B-score is 0.634. The result for `Cc1cc(C)cc(NC(=O)COC(=O)c2cc(C)oc2C)c1` reads 0.675.

With `Cc1cc(/C=N/NC(=O)c2cccnc2)c(C)n1CC(C)C`, the B-score is 1.51. Under `COc1cc2nc(CN(C)Cc3ccc(F)cc3)[nH]c(=O)c2cc1OC` stands 0.927; under `O=c1c2c(nc3nc[nH]n13)CCC2`, 0.251. Under `COc1ccc(/C=N/NC(=O)C(C)N(c2ccc(OC)cc2)S(C)(=O)=O)cc1` (stereo unspecified) stands -0.0127; under `COC(=O)COc1cccc2c(=O)n(CC(=O)NCc3ccccc3)ccc12`, 2.99 (active). Under `CC(Sc1nnnn1C1CCCCC1)C(=O)O` (stereo unspecified) stands 0.253; under `Cc1ccc(/C=C(\C#N)C(=O)Nc2cccc3ncccc23)o1`, -0.963. Turning to `COC(=O)COc1cccc2c(=O)n(CC(=O)NCCc3ccc(OC)c(OC)c3)ccc12`, the B-score is -0.562. In the case of `CN(C)c1cc(-c2ccc(F)cc2)oc(=O)c1Cl`, the B-score was 0.334. Under `N=c1n(CCc2ccccc2)c2ccccc2n1Cc1ccccc1F` stands -3.48 (active). Under `COC(=O)Cc1nc2ccccc2[nH]1` stands -0.0215; under `CC(=O)Nc1nc2ccccc2n1Cc1ccc(C)cc1`, -0.122; under `CCn1cc(C(=O)Nc2cc(C)ccc2C)c(=O)c2ccc(C)nc21`, 0.0033. Under `CCOC(=O)C1=C(CN2CCCCCC2)NC(=O)NC1c1cccc([N+](=O)[O-])c1` (stereo unspecified) stands -1.02; under `COc1cc(NC(=S)NCc2ccc(S(N)(=O)=O)cc2)cc(OC)c1`, 2.23; under `Cc1ccnc(SCC(N)=O)n1`, 0.191. With `CCn1cc(C(=O)NCc2ccc3c(c2)OCO3)c2cc(OC)c(OC)cc2c1=O`, the B-score was 2.18. Consider `O=C(Cc1ccccc1Cl)N1CCN(c2ccccn2)CC1`, for which the B-score is -4.7 (active). `O=S(=O)(Nc1ncccn1)c1ccc(NS(=O)(=O)c2cccc(Cl)c2Cl)cc1`: the B-score is 0.305. In the case of `O=c1[nH]c(-c2ccccc2)c(-c2ccccc2)[nH]1`, the B-score was -0.0963. With `COCCN(CCOC)C(=S)Nc1ccccc1Cl`, the B-score is 0.00438.

As for `CC(C)OC(=O)C(C#N)c1nc2ccccc2nc1N1CCN(Cc2ccc3c(c2)OCO3)CC1` (stereo unspecified), the B-score is -0.0869. For the molecule `Cc1ccc(C(=O)OC2CCCN(C)C2)cc1` (stereo unspecified), the B-score is 0.17.

`Cc1nccc(-c2ccc(-n3c(C)ccc3C)cc2)n1`: the B-score was -1.01. As to `COCCNC(=O)/C(C#N)=C/c1cccc(OCc2ccccc2)c1`, the B-score was -2.75 (active). Under `Cc1ccc(-c2csc(NC(=O)c3cnccn3)n2)cc1C` stands 1.18; under `COc1ccccc1-n1c(C)nc2cc(C(=O)NCc3ccc4c(c3)OCO4)ccc21`, 2.52 (active); under `C/C(Cc1ccccc1)=N\NC(=O)CNC(=O)c1ccccc1Cl`, 0.223. On to `CC(C)(c1ccccc1)c1ccc(OCCN)cc1`, for which the B-score is -2.62 (active). As for `CCOc1ccccc1N1CCN(C(=O)COc2ccc3c(C)cc(=O)oc3c2)CC1`, the B-score is 0.824. The result for `CCCN(Cc1cc2cccc(C)c2[nH]c1=O)S(C)(=O)=O` reads -0.178; that for `CCOc1ccccc1C1C(C(=O)OC)=CN(C)C=C1C(=O)OC`, -3.43 (active). Under `Cc1cccc(C)c1OCC(O)CN1CCCCC1` (stereo unspecified) stands 0.161.
